Test results as given in PubChem BioAssay.
A number with no mark means an inactive call. The rule behind the calls is not given here.

Biological target: Pantothenate synthetase (Mycobacterium tuberculosis (strain ATCC 25618 / H37Rv)) (UniProt P9WIL5)
Experiment: Coupled enzyme confirmation of inhibitors against recombinant Mtb PanC (AID 375);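 note: 0% = full reaction with vehicle and 100% = no enzyme background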
Conditions: coupled enzyme assay; at 10 µM, active compounds read high

Pantothenate synthetase (Mycobacterium tuberculosis (strain ATCC 25618 / H37Rv)), sequence (P9WIL5 whole entry, looked up): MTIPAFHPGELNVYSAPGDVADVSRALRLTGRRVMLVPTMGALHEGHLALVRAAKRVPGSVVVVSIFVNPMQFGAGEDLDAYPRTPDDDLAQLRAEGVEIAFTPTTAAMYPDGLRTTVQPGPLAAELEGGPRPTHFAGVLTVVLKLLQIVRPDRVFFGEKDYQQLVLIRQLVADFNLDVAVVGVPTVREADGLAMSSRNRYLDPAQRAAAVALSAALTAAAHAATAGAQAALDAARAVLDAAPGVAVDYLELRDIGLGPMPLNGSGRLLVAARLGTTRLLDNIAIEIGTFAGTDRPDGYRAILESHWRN

Row | SMILES | inhibition [%]
1 | COC(=O)c1cc(NC(=O)C2COc3ccccc3O2)cc(C(=O)OC)c1 (stereo not given) | 0
2 | CCOc1cc(C(=O)NCC2CCCO2)cc(OCC)c1OCC (stereo not given) | 3
3 | Cc1ccc(-c2nc3cnccn3c2Nc2ccc3c(c2)OCO3)o1 | 2
4 | Cc1cccc(OCc2nc(C#N)c(NCCN(C)C)o2)c1 | 1
5 | CN(C)c1nc(SCCOC(=O)c2ccccc2)nc(N(C)C)n1 | 6
6 | COc1ccc2cc(CN(Cc3ccco3)C(c3nnnn3C3CCCCC3)C(C)C)c(=O)[nH]c2c1 (stereo not given) | 5
7 | NS(=O)(=O)c1ccc(CCNC(=O)c2cccnc2)cc1 | 1
8 | COc1ccc(CNc2oc(-c3ccccc3)nc2C#N)cc1 | 5
9 | O=c1c2[nH]c3ccc(Cl)cc3c2ncn1Cc1ccccn1 | 0
10 | CCn1cc(C(=O)NCCCOC)c(=O)c2cc(S(=O)(=O)N(C)C3CCCCC3)ccc21 | 2
11 | CCCCC(=O)NCCc1cc2c(C)ccc(C)c2[nH]c1=O | 0
12 | O=C(COc1ccc(F)cc1Br)N1CCc2ccccc21 | 10
13 | O=C1CSC(=Nc2ccc(O)cc2)N1c1ccc(O)cc1 | 0
14 | CC1Cc2ccccc2N1C(=O)CSc1nnc2n1C(C)(C)Cc1ccccc1-2 (stereo not given) | 0
15 | CN(CC(O)COCc1cccs1)C1CCCCC1 (stereo not given) | 1
16 | COc1ccccc1N(CC(=O)NCc1ccccn1)S(C)(=O)=O | 0
17 | COc1cccc(OCCSc2nnc3sc4ccccc4n23)c1 | 0
18 | O=c1oc2ccccc2c2nccnc12 | 0
19 | COc1ccc(N2C(=O)CC(NC3CC3)C2=O)cc1 (stereo not given) | 0
20 | Cc1cc(NC(=O)C23CCC(C)(c4nc5cc(Cl)c(Cl)cc5nc42)C3(C)C)no1 (stereo not given) | 0

Row | SMILES | inhibition [%]
21 | O=C(CCS(=O)(=O)c1cccc2nsnc12)NCc1ccccc1 | 0
22 | COc1ccc(NC(=O)CN(c2ccc(C)cc2)S(C)(=O)=O)c(OC)c1 | 4
23 | Cn1c(=O)c(C(=S)NC(=O)C2CC2)c(N)n(Cc2ccccc2)c1=O | 3
24 | CCOc1cc(S(=O)(=O)NCc2ccc3c(c2)OCO3)ccc1F | 2
25 | CCOc1ccc(S(=O)(=O)N2CCN(c3ccc(C)cc3C)CC2)cc1 | 0
26 | c1nnc(NC2=NCCCCC2)s1 | 0
27 | CC1Cc2ccccc2N1NC(=O)c1ccc(Cl)c(S(N)(=O)=O)c1 (stereo not given) | 0
28 | O=c1[nH]c2cccnc2n1Cc1ccco1 | 0
29 | CCOc1ccc(N(CC(=O)NC2CCCC(C)C2C)S(=O)(=O)c2c(C)noc2C)cc1 (stereo not given) | 2
30 | CCc1ccccc1NC(=O)C(C#N)Cc1cccnc1 (stereo not given) | 0
31 | CCCCCC#CCC#CCC#CCC#CCCCC(=O)O | 0
32 | CC(C)N(O)C(=O)NC(C)(C)C | 6
33 | CCN(CC)Cc1csc(C(N)=O)c1 | 5
34 | CC(=O)c1cc(F)c(N2CCN(C(=O)Cc3ccccc3)CC2)cc1C | 0
35 | O=C(CN1C(=O)COCC1=O)N1CCOCC1 | 0
36 | O=C(Nc1ccc(F)cc1)N(CCCN1CCOCC1)Cc1cc2cc3c(cc2[nH]c1=O)OCO3 | 6
37 | CN1CCN(c2nc3c(c(=O)n(C)c(=O)n3C)n2Cc2cccc3ccccc23)CC1 | 0
38 | Cc1ccc(-c2ccc(=O)n(CCC(=O)NCCN3CCCCC3C)n2)cc1 (stereo not given) | 0
39 | Nc1cc(N)cc(-c2nc3ccccc3o2)c1 | 4
40 | Cc1occc1-c1nnc(SCC(=O)N2CCOCC2)n1Cc1ccco1 | 6
